# In the library only some 11% were active in any assay of this set; here they are far more common.
# HEK293 tox: Cytotoxic Profiling in HEK 293 Cell Line of Diverse Libraries Using Quantitative High-Throughput Screening. 6.6% of 94,000 active. Potency, µM (titrated, usually from 115 µM), for the others: at the top dose activity change, negative = cytotoxicity, usual class: inhibitors. HEK 293 viability, ATP luminescence (CellTiter-Glo), 48-72 h; also: nearly all actives have a fitted effect of over 60% in size
#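 Viability of HEK 293 cells, plated at 250 cells/well, was judged by cellular ATP after compound treatment for 48 or 72 hr. Luminescence was imaged 10 min after CellTiter-Glo addition at room temperature.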
# NPR1 antag: Natriuretic polypeptide receptor (hNpr1) antagonism - Primary qHTS. Atrial natriuretic peptide receptor 1 (Homo sapiens), P16066. HEK293 hNpr1 GloSensor cGMP, ANP-stimulated luminescence. Potency, µM (doses to about 46.3 µM), for the others: top-dose activity change, negative = inhibition, hits mostly inhibitors. 1.6% of 76,000 active; calls by dose curve; also: nearly all actives have a fitted effect of over 60% in size
#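 HEK293 cells stably expressing human Npr1 and cGMP GloSensor pGS-40F, loaded 2 h with 2% GloSensor reagent, given compound 30 min at room temperature. Luminescence read before and 20 min after 0.1 nM hNppA.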
# NIH3T3 tox: Cytotoxic Profiling in NIH 3T3 Cell Line of Diverse Libraries Using Quantitative High-Throughput Screening. NIH 3T3 viability, CellTiter-Glo ATP luminescence, 48-72 h. Potency, µM (series often up to 96.7 µM), for the others: at the highest dose activity change, negative = cytotoxicity, usual class: inhibitors. 4.3% of 94,000 active; also: nearly all actives have a fitted effect of over 55% in size
#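 ATP-dependent luminescence (CellTiter-Glo) served as the viability signal for NIH 3T3 cells treated with compound for 48 or 72 hr at 37 °C.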
# Luciferase inh: Firefly luciferase inhibition profiling of diverse chemical library using quantitative high-throughput screening; 2.5% of 76,000 active; Potency, µM (series often up to 115 µM), hits mostly inhibitors; AID 1347043, 2019; purified P. pyralis luciferase, luminescence, biochemical; also: nearly all actives have a fitted effect of over 65% in size
# Target sequence (P08659 whole entry, looked up): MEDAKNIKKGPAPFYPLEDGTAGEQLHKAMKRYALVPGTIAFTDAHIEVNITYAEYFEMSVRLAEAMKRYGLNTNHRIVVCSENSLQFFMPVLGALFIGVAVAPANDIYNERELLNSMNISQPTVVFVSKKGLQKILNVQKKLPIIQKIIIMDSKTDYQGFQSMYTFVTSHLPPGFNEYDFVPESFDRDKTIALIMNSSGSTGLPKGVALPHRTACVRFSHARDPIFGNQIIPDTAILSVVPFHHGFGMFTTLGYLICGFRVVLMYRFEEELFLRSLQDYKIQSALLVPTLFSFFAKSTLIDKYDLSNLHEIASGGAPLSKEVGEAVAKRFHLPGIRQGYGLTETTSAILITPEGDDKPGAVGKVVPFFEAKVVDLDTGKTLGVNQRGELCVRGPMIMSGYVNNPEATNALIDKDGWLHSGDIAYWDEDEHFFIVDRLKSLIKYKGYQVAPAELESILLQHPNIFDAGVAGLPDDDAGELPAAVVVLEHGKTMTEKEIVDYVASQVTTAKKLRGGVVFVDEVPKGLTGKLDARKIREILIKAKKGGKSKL
#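 Luminescence read by CCD imager after adding enzyme (10nM final) to wells holding compound, titrated in qHTS. Substrates 10uM each D-luciferin and ATP; buffer 50mM Tris acetate pH 7.5, 10mM Mg acetate, Tween-20, BSA.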
# Numbers without * were called inactive; i = inactive; ? = inconclusive; nt = no result given; [ ] = another dose, or the depositor's remark. Unless noted, calls follow the shape of the dose curve; as a rule, active = well fitted curve in the direction sought with a large enough effect; inconclusive = small, poorly fitted or top-dose-only effect, or another doubt; inactive = no such curve, though single readings can be large; an effect the other way counts as inactive or inconclusive. % is scaled to controls: 0 for no effect and ±100 for the full control effect; potency is read from the fitted curve at half-maximal effect.
SMILES,HEK293 tox,NPR1 antag,NIH3T3 tox,Luciferase inh
Cc1ccsc1C(=O)N1CCC2(CC1)CC(N(C(=O)c1ccccc1)C1CC1)CCO2 (configuration not stated),50µM*,-7%,?,i
Cc1ccc(NC(=O)N2Cc3[nH]cnc3C[C@H]2c2nc(-c3ccncc3)no2)cc1,i,-4%[70.6 µM],2%[174 µM],i
O=c1c2c(n(Cc3cccnc3)n1-c1ccccc1)CN(CC1CC1)CC2,-21%[172 µM],-4%[70.6 µM],28µM*,i
COc1ccc(NC(=O)CN2C(=O)NC(c3ccc(Cl)cc3)C3=C2COC3=O)c(OC)c1 (configuration not stated),?,-1%,-28%,i
CNC(=O)c1cccc(-c2cnc3[nH]cc(CC(=O)N4CCC(OC)CC4)c3c2)c1,-24%[172 µM],2%[70.6 µM],89µM*,?
CC(NC(=O)C1CCN(c2cc(C(F)(F)F)ncn2)CC1)c1ccccc1 (configuration not stated),-27%,-29%,?,i
COc1ccc(-c2cc(N3CCCN(C(=O)c4ccccc4OC)CC3)n[nH]2)cc1,-26%,-2%,-22%,i
CC(=O)c1cccc(NC(=O)O[C@@H]2CO[C@H]3[C@@H]2OC[C@@H]3NC(=O)Nc2ccccc2)c1,?,-15%[70.6 µM],-4%[174 µM],i
CCCCCNC(=O)C1CCCN(c2nccc(Nc3ccccc3OC)n2)C1 (configuration not stated),40µM*,nt,?,nt
COc1ccccc1C(=O)N1CCN(CCn2nc3n(c2=O)CCCC3)CC1,-12%[172 µM],nt,-5%[138 µM],nt
O=C(c1ccc(Br)o1)N1CCN(C2CCN(Cc3ccccn3)C2=O)CC1 (configuration not stated),?,3%,-13%,i
COc1ccc(CN2CCOC[C@H]2c2ncc(-c3ccc(OC)cc3)[nH]2)cc1,89µM*,-5%[70.6 µM],?,i
COCCCNC(=O)c1ccc2nnc(-c3ccccc3OC)n2c1,i,nt,-13%[138 µM],nt
Cc1nnc(-c2cc(-c3cnn(C)c3)ccn2)n1Cc1ccccc1,-15%[172 µM],6%[70.6 µM],45µM*,i
Cc1cncnc1C1CCN(c2cc(C3CC(N)C3)ncn2)CC1 (configuration not stated),-10%,-4%,-18%,i
Cn1nc(C(=O)NCC23CCC=C2N(CC2CC2)C(=O)CC3)c2ccccc21 (configuration not stated),-8%,-1%,-12%,i
COc1ccc(Nc2cc3c(cn2)CN(CCc2ccccc2)CCN3)cc1OC,50µM*,-5%[70.6 µM],25µM*,i
Cc1ccc(C(=O)NC2CCN(c3cc(-c4cccs4)[nH]n3)C2)c(C)c1 (configuration not stated),-13%,-2%,-16%,i
C[C@]1(CO)[C@H]2Cc3sc(NC(=O)c4ccnc(Cl)c4)nc3[C@@H](CC(=O)NCc3ccco3)[C@]2(C)CC[C@H]1O,?,4%,?,i
O=C(C1CCCN(c2nccc(Nc3ccccc3F)n2)C1)N1CCCC1 (configuration not stated),45µM*,nt,32µM*,nt
COc1ccc(C(C)NC(=O)c2ccc(Cn3ccn4nc5c(c4c3=O)CCCC5)cc2)cc1OC (configuration not stated),?,?,?,i
COc1ccc(-c2cc(C(=O)NC3CC3)c3c(C4CCCNC4)noc3n2)cc1 (configuration not stated),32µM*,nt,32µM*,nt
OCC1(CN2CCCC2)CCN(Cc2cc(F)cc(Cl)c2)CC1,?,6%,?,i
CCOC(=O)C1(C/C=C/c2ccccc2)CCCN(C(=O)C2CCOCC2)C1 (configuration not stated),89µM*,-25%,-7%,i
CCN1c2cc(C(=O)Nc3ccc(C)c(F)c3)ccc2C(=O)N2CCCC21 (configuration not stated),-18%,5%,-20%,i
SMILES,HEK293 tox,NPR1 antag,NIH3T3 tox,Luciferase inh
CCc1cccc(NC(=O)N2CCc3c(c4cc(F)ccc4n3C)C2)c1,?,-5%,?,i
COCc1nc(C2CC(N)C2)cc(N2Cc3nc(C)n(C)c(=O)c3C2)n1 (configuration not stated),?,-1%,-13%,i
COCCNC(=O)CCc1c(C)nn(-c2ccc(F)cc2)c1Oc1ccc(F)cc1F,?,-6%,25µM*,i
COc1cccc(-c2noc(COC(=O)C3=CN(Cc4ccccc4)S(=O)(=O)N=C3C)n2)c1,?,-24%,-21%,?
CC(C)NC(=O)N1CCN(Cc2ccccc2-c2cccnc2)CC1,-15%,nt,-14%,nt
CCc1nc2c(c(-c3ccc(OC)cc3)n1)CN(C(=O)c1ccccc1)CC2,1%,nt,14µM*,nt
CC1Oc2ccc(NC(=O)COc3ccccc3)cc2CN(Cc2ccccc2Cl)C1=O (configuration not stated),25µM*,-5%,?,i
CSc1ccc(-c2ccc3c(c2)C(=O)N2CCN(C(=O)CCC(=O)O)C[C@H]2C(=O)N3)cc1,-2%,4%,-4%,32µM*
COc1c(C)cc(NC(=O)c2ccc(CN3CCC(O)CC3)cc2)cc1C,?,-2%,?,i
C=CCOCC(O)CN1CCC(=O)N(C2CCCC2)Cc2c1ccc(OC)c2OCC=C (configuration not stated),?,nt,-25%,nt
CCOC(=O)c1ccc(NC(=O)Cn2ccn3nc4c(c3c2=O)CCCCC4)cc1,45µM*,-4%,?,i
COc1ccc(-c2cnc3n[nH]c(-c4ccc(F)cc4C)c3n2)cc1,45µM*,-1%[70.6 µM],32µM*,i
CC(C)c1noc(-c2ccn3c(CNC(=O)c4cccc(N(C)C)c4)nnc3c2)n1,?,-9%,?,28µM*
Cc1cc(C2CCCN2C(=O)c2ccc(-c3ccccc3Cl)o2)no1 (configuration not stated),45µM*,4%,?,?
COc1cccc(Nc2ncc(-c3c(C)noc3C)c3c2OCC3)c1,?,3%[70.6 µM],?,i
O=C1CCN(Cc2ccncc2)CCCC(C(=O)N2CCc3ccccc32)CCN1 (configuration not stated),-20%,4%,-17%,i
COc1ccc(CNC(=O)O[C@H]2COCCN(c3nc4ccccc4s3)C2)cc1,89µM*,-1%[70.6 µM],?,i
Cc1nn2c(c1-c1ccccc1N1CCCC1)N(C(=O)COc1ccccc1)CCC2,71µM*,-14%[70.6 µM],?,i

# Source: PubChem BioAssay
